Sampled rows, rich in hits. Any-hit rate of the full collection: about 3.4%.
FBW7 act: activators of human E3 ligase FBW7; Q969H0; AlphaScreen FBW7–phospho-cyclin E peptide binding, activator screen; normalized activity (activation), % at 26.1 µM; 0.13% of 650,000 active; in the data active = normalized activity above about 1.9%;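 note: purified mutant Fbw7 with reduced substrate affinity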
MITF primary: inhibitors of human MITF; inhibition, % at 2.6 µM; AlphaScreen MITF homodimerization, bead proximity signal; 0.91% of 650,000 active; O75030; AID 1259374; in the data active = inhibition above about 50%;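 note: 0% = vehicle wells with protein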
Target sequence (O75030 whole entry, looked up): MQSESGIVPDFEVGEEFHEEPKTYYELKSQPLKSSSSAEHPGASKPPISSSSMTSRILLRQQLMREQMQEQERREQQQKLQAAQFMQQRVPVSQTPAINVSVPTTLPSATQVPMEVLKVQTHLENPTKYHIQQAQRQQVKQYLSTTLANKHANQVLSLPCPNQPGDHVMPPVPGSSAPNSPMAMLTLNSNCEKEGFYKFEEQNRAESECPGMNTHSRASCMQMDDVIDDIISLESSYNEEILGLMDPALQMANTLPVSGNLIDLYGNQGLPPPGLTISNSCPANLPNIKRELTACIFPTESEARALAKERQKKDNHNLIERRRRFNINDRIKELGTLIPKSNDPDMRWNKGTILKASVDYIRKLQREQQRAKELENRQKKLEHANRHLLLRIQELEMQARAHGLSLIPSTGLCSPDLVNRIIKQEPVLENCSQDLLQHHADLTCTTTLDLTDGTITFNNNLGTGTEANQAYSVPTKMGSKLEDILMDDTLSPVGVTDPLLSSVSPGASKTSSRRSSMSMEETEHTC
GPR151 activ: activates the human receptor GPR151 | Q8TDV0 | PathHunter beta-arrestin GPR151 cells, luminescence | activation, % at 11.2 µM | 1% of 650,000 active | AID 1508602; in the data active = activation above about 4.9%;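 note: 0% = median of compound wells and 100% = cells with positive control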
TEAD-YAP block: TEAD-YAP interaction inhibition | HEK-TIYL cells, TEAD-Gal4/YAP UAS-luciferase luminescence | inhibition, % at 9.12 µM | 1.4% of 640,000 active; in the data active = inhibition above about 32%;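 note: 0% = median of test compound wells and 100% = reference inhibitor wells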
GPR151 confirm: confirmation of human GPR151 activators. shares compounds with GPR151 activ. GPR151 PathHunter beta-arrestin cells, luminescence, 90 min; % of EA-reagent control over plate median. activation, % at 11.2 µM. 6,700 tested, under 10 active;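 active = mean percent activation across replicates above the confirmation screen cutoff of 4.91%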
GPR119 counter: counter-screen for GPR151 activators: effect on human GPR119; shares compounds with GPR151 activ; GPR119 PathHunter beta-arrestin cells, luminescence, 90 min; 0 = compound-well median, 100 = enzyme-acceptor control; activation, % at 11.2 µM; 0.3% of 6,700 active; AID 1508611;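 active = mean percent activation in the counterscreen above 29.09%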;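 note: counterscreen on off-target GPR119 to flag nonselective hits from the GPR151 activator screen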
An asterisk follows results filed as active; nt = not tested or not shown; ! = repeats disagree.

SMILES	FBW7 act	MITF primary	GPR151 activ	TEAD-YAP block	GPR151 confirm	GPR119 counter
CC(=O)Nc1ccc(NC(=O)COC(=O)c2ccc3c(c2)nc(C)n3-c2ccccc2)cc1	0	0	11*	2	1	8
CCCCc1ccc(N2C(=O)c3cccc4cccc(c34)C2=O)cc1	0	-6	-1	3	nt	nt
CCCNc1nc(Nc2nccc3ccccc23)ncc1C	0	0	5.1*	39*	0	-1
Cc1nn(-c2ccccc2)c(Cl)c1CNCc1ccccc1	0	33	-1	-12	nt	nt
COc1ccc(-c2cc(=O)c3c(O)cc(OC)cc3o2)cc1	0	24	-6	-60	nt	nt
COc1ccc(N2CCN(S(=O)(=O)c3ccccc3C(F)(F)F)CC2)cc1	0	0	5.1*	2	0	1
Cc1ccc(NC(=O)c2cc(F)c(F)cc2Cl)cc1S(=O)(=O)N1CCOCC1	0	5	5.2*	-6	0	7
CC1(CC(=O)N/N=C/c2cccc(OC3CSC3)c2)OCCO1	0	12	5.9*	-3	0	2
CCOC(=O)c1c(CS(=O)(=O)c2ccccc2)n(C)c2cc(Br)c(O)c(CN(C)C)c12	1	5	3	8	nt	nt
COc1ccccc1Cc1noc(-c2ccc(I)cc2)n1	0	-26	-1	-9	nt	nt
COCCNC(=O)c1ccc2c(=O)n(Cc3ccco3)c(SCC(=O)N3CCN(c4ccccc4)CC3)nc2c1	0	-7	0	28	nt	nt
CN(CCc1ccccn1)Cc1cc2c(cc1[N+](=O)[O-])OCO2	0	8	1	-9	nt	nt
COCc1cc(CN2CCN3C(=O)[C@H](Cc4ccccc4)NC(=O)[C@H]3C2)ccc1OC	0	4	5.7*	7	0	5
CCCC(C)NC(=O)COC(=O)c1cc2ccccc2oc1=O (stereo not drawn)	0	1	-1	-8	nt	nt
Cc1nn(C)c(C)c1-c1ccc2nc(C(C)C)[nH]c(=O)c2c1	0	-10	5.6*	3	-1	1
COC(=O)c1ccc(NC(=O)c2c(NCc3ccc(C)o3)sc3c2CCCC3)cc1	0	14	8.1*	-7	1	0
Cc1c(CNC(=O)C2CC(=O)c3sc(NC(=O)c4ccccc4)nc3C2)cnn1C (stereo not drawn)	0	7	-2	-25	nt	nt
COc1ccc(CCNc2nc(N3CCCC3CO)nc3c2ncn3-c2ccccc2)cc1 (stereo not drawn)	0	9	-2	8	nt	nt
O=S(=O)(c1ccc(Cl)cc1)N1CCN(C2CCN(Cc3ccccc3)CC2)CC1	0	2	-1	-5	nt	nt
CCN(CC)C(=O)C1CC(c2ccc(Cl)cc2)=NO1 (stereo not drawn)	0	4	0	-30	nt	nt
O=S(=O)(NCC(c1ccco1)N1CCc2ccccc21)c1ccc(F)cc1 (stereo not drawn)	0	3	9.1*	4	-1	-8
CNc1oc(-c2cccs2)nc1S(=O)(=O)c1ccccc1	0	-4	5.1*	1	0	11
Cc1ccc(CNC(=O)Cc2ccc(Cl)cc2)cc1	0	1	8.4*	-12	0	-2
Cc1cc(/C=C2/C(=N)N3C=CSC3=NC2=O)c(C)n1-c1ccc(Cl)cc1	0	-4	5	-5	nt	nt
COc1ccc(Cl)cc1NC(=O)c1cnn2c1NC(c1ccc(OC)c(OC)c1)CC2C(F)(F)F (stereo not drawn)	0	3	8.6*	-18	1	9
SMILES	FBW7 act	MITF primary	GPR151 activ	TEAD-YAP block	GPR151 confirm	GPR119 counter
COc1ccc(NC(=O)NC(C)c2ccc(OC)c(OC)c2)cc1OC (stereo not drawn)	0	10	1	3	nt	nt
CN1C(=O)c2ccc(C(=O)Nc3ccccc3I)cc2C1=O	0	6	5.2*	9	0	-1
COc1cc2nc(Nc3ccccc3)nc(Nc3ccc(N4CCOCC4)cc3)c2cc1OC	0	21	8.2*	0	0	4
CN=c1scc(C)n1/N=C/c1ccc2c(c1)OCO2	0	14	-7	15	nt	nt
CN(Cc1cccc(C(=O)NCCCCCCNS(=O)(=O)c2cccc3c(N(C)C)cccc23)c1)C(=O)Nc1ccc(-c2cn[nH]c2)cc1	3.1*	19	5.7*	21	0	9
CCN(CC)C(=O)C1CCCN(Cc2ccccc2[N+](=O)[O-])C1 (stereo not drawn)	0	3	1	-1	nt	nt
Cc1cn2c3c(=O)n(CC(N)=O)c(=O)n(C)c3nc2n1-c1ccc(Cl)cc1	0	5	5.7*	3	0	-4
COc1ccc(NC(=O)c2cc(C)nc3ccccc23)cc1S(=O)(=O)N1CCCCC1	0	-2	8.4*	-3	0	9
Cc1cccc(NC(=O)CC(C)S(=O)(=O)c2ccc3c(c2)SCC(=O)N3)c1C (stereo not drawn)	0	-2	5.8*	1	0	-1
CC12C=CC(C)(O1)C1C(=O)N(c3ccc(-c4ccccc4)cc3)C(=O)C12 (stereo not drawn)	0	-13	5.7*	-3	-1	-15
CC(=O)N1CCOc2cc(S(=O)(=O)N3CCC(Cc4ccccc4)CC3)c(C)cc21	0	-2	5.0*	0	0	3
COC(=O)c1nnn(-c2nonc2N)c1C(C)(C)C	0	7	0	-7	nt	nt
CCC1CN(CCNC(=O)CC2CCCC2)Cc2cc(OC)ccc2O1 (stereo not drawn)	0	-4	6.9*	6	2	5
COC(=O)c1ccc(NC(=O)CCS(=O)(=O)c2ccc(OC)cc2)cc1	0	-3	5.0*	-5	0	-1
Cc1c(C(=O)Nc2cc(Sc3ccc(F)cc3)cc([N+](=O)[O-])c2)sc2ncn(Cc3ccccc3F)c(=O)c12	0	19	5.1*	5	2	12
Cc1ccc(C)c(OCC(=O)O/N=C(\N)c2ccc(Br)cc2)c1	0	-2	1	-7	nt	nt
COCCCNc1c2c(nc3nnnn13)CCCC2	0	5	6.1*	5	0	-2
CCCc1nnc(SCC(=O)N2CCCCC2C)n1CCOC (stereo not drawn)	0	3	1	8	nt	nt
CC(C)N1C(=O)N(c2ccccc2)C(=O)C1CC(=O)Nc1ccc(F)cc1 (stereo not drawn)	0	2	1	3	nt	nt
Cc1cccc(NC(=O)C2CCCN(S(=O)(=O)c3ccc4[nH]c(=O)ccc4c3)C2)n1 (stereo not drawn)	0	6	5.3*	3	0	-13
O=S(=O)(c1ccc(Cl)cc1)N1CCN(Cc2cccnc2)CC1	0	4	-1	-2	nt	nt
NC(=O)NC(c1ccccc1)c1cccc(Cl)c1 (stereo not drawn)	1	17	0	1	nt	nt
FC(F)Oc1ccc(Nc2nccc(-c3cncc(N4CCOCC4)c3)n2)cc1	0	-2	2	19	nt	nt
O=C(Nc1ccc(-c2ccc([N+](=O)[O-])cc2)cc1)C1CC1	0	-5	2	-47	nt	nt
N#CCSc1nnc2sc3ccccc3n12	0	-5	5.2*	-9	0	-2

Compound activity: PubChem, The Scripps Research Institute Molecular Screening Center
